Molecules are shown by their SMILES. Measured potencies and affinities stand elsewhere. Results filed as inconclusive are left out. Activity calls are given as the source filed them.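 Rule for the calls: active = fluorescent signal drops by 40% or more, counted as a hit; inconclusive = no clear call, values can overlap the other calls; inactive = the rest, including any activity in the opposite direction.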

A short description of the assay: blockers of FN fibrillogenesis by fibroblasts – AH1F cells, Alexa488-FN fluorescence, cherry-picks, dose response (AID 1035475).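 Note: AH1F fibroblasts incorporating labeled fibronectin into their extracellular matrix.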 As to conditions: Alexa488-fibronectin deposition fluorescence, overnight; series mostly up to 35 µM.
On to `CO[C@H]1CN(C)C(=O)c2cc(NC(=O)Nc3cc(Cl)cc(Cl)c3)ccc2OC[C@@H](C)NC[C@H]1C`, for which the molecule was classed as inactive. As to `Nc1nc(-c2cc3c(cc2Cl)OCCO3)cs1`, the molecule was classed as inactive. Under `COc1cccc(-c2ccc3c(c2)[C@H]2[C@H](CCN2S(=O)(=O)c2cccc(OC)c2)[C@@H](CO)N3)c1` stands “inactive”. `N#C[C@H]1[C@@H](c2ccccc2C2=CCCCC2)[C@@H](CO)N1S(=O)(=O)c1ccccc1`: the molecule was classed as inactive. Regarding `CCCCOc1ccc(C(C)NC(=O)C2CCCN(S(=O)(=O)CCC)C2)cc1` (stereo not given), the result was inactive. As to `CN(C)C(=O)c1ccc(-c2ccc3c(c2)[C@H]2[C@H](CCN2C(=O)c2ccc(F)cc2)[C@@H](CO)N3C)cc1`, the call was inactive. On to `CO[C@H]1CN(C)C(=O)c2cc(NC(=O)Nc3cc(Cl)cc(Cl)c3)ccc2OC[C@H](C)NC[C@@H]1C`, for which the call was inactive.

For the molecule `O=C(c1cccnc1)N1C[C@@H]2[C@H](c3ccccc31)[C@H](CO)N2CC1CCCC1`, the call was inactive. Turning to `C[C@@H]1CN([C@@H](C)CO)C(=O)c2cc(-c3ccccc3)cnc2O[C@@H]1CN(C)C(=O)c1cccc(F)c1`, the result was inactive. With `Cc1ccc(O)c(-c2cc(-c3cccc(Br)c3)n[nH]2)c1`, the call was inactive. Regarding `O=C(Nc1ccccc1F)N1C[C@H]2[C@@H](c3ccccc31)[C@@H](CO)N2C(=O)C1CC1`, the molecule was called inactive. With `c1ccc2[nH]c(SCc3cn4cccnc4n3)nc2c1`, the outcome was inactive. Regarding `COc1ccc(C)cc1N(CC(=O)Nc1cccc(N(C)S(C)(=O)=O)c1)S(C)(=O)=O`, the outcome was inactive. For the molecule `O=C(Nc1ccccc1F)N1C[C@@H]2[C@H](c3ccccc31)[C@H](CO)N2C(=O)C1CCOCC1`, the call was inactive.

Turning to `CC(NC(=O)CSc1ccc(S(=O)(=O)N2CCOCC2)cn1)c1ccc(Cl)cc1Cl` (stereo not given), the molecule was classed as inactive.

As to `C[C@@H]1CN([C@@H](C)CO)C(=O)c2cccc(NC(=O)Nc3ccc(C(F)(F)F)cc3)c2O[C@H]1CN(C)C(=O)Nc1cccc2ccccc12`, the molecule was called inactive.

Turning to `Cc1cccc(NC(=O)Nc2ccc(S(=O)(=O)Nc3onc(C)c3C)cc2)c1`, the call was inactive. Under `C[C@H]1CN([C@@H](C)CO)C(=O)c2cc(-c3ccccc3)cnc2O[C@@H]1CN(C)Cc1ccccc1` stands “inactive”; under `O=C(Nc1ccccc1F)N1C[C@@H]2[C@H](c3ccccc31)[C@@H](CO)N2C(=O)C1CC1`, “inactive”. `COc1ccc(-c2oc3ncnc(NCCCN4CCOCC4)c3c2-c2ccc(OC)cc2)cc1`: the molecule was called inactive. Under `CO[C@@H]1CN(C)C(=O)c2ccc(NC(=O)c3ccc(-c4ccccc4)cc3)cc2OC[C@H](C)NC[C@H]1C` stands “inactive”; under `COC(=O)C[C@@H]1CC[C@@H]2[C@@H](COc3ccc(NC(=O)Cc4cccs4)cc3C(=O)N2C)O1`, “inactive”; under `COC(=O)c1cn(CC(=O)NCc2ccco2)c2ccccc12`, “inactive”. Then `O=C(CC1Nc2ccccc2NC1=O)Nc1ccc2c(c1)OCO2` (stereo not given), with “inactive”; and `Cc1ccn2cc(-c3ccc(NC(=O)c4ccco4)cc3)nc2c1`, with “inactive”. `CO[C@H]1CN(C)C(=O)c2ccc(NC(=O)Nc3cc(Cl)cc(Cl)c3)cc2OC[C@H](C)NC[C@@H]1C`: the molecule was classed as inactive. For the molecule `CC(C)Cc1nnc(NC(=O)CSc2nc(N)cc(=O)[nH]2)s1`, the result was inactive. Turning to `Cc1ccc(Nc2nnc(SCc3ccccc3)s2)cc1`, the molecule was called inactive. For `CCOC(=O)C1=C(C)Nc2nc3ccccc3n2C1c1ccncc1` (stereo not given), the outcome was inactive. For the molecule `COCC(=O)Nc1ccc2c(c1)C(=O)N(C)[C@@H]1CC[C@H](CC(=O)NCc3ccccc3Cl)O[C@@H]1CO2`, the molecule was called inactive. As to `CC(C)C(=O)Nc1ccc2c(c1)C(=O)N(C)[C@@H]1CC[C@H](CC(=O)O)O[C@@H]1CO2`, the molecule was classed as inactive. For `C[C@H]1CN([C@@H](C)CO)C(=O)c2cc(-c3ccccc3)cnc2O[C@H]1CN(C)Cc1ccccc1`, the molecule was classed as inactive.

For the molecule `Cc1ccc(N(CC(=O)NCc2ccco2)S(=O)(=O)c2ccccc2)cc1`, the outcome was inactive. Then `C[C@@H]1CN([C@H](C)CO)C(=O)c2cc(NC(=O)C3CCCCC3)ccc2O[C@@H]1CN(C)Cc1ccc(-c2ccccc2)cc1`, with “inactive”. Under `CO[C@H]1CN(C)C(=O)c2cc(NC(=O)Nc3ccc(Cl)c(Cl)c3)ccc2OC[C@@H](C)NC[C@H]1C` stands “inactive”.

(Values after PubChem BioAssay AID1035475 (Broad Institute, 2014).)
